Holding throughout (conditions): mRNA level, 48 h; actives raise or lower the signal
Read-out in one experiment: HGF (gene 3082)
Nature of the experiment: LTEA_HepaRG_HGF: Life Technologies and Expression Analysis (LTEA) Assay for Hepatocyte Growth Facto (HGF) using HepaRG (AID 2283505). The gist of the method: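 Gain or loss of HGF mRNA in human HepaRG liver cells after 48 h chemical exposure; eight concentrations up to 100 uM with 0.5% DMSO vehicle, quantified by TaqMan qRT-PCR.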

Read-out in experiment [1]: Insulin Like Growth Factor 1 (IGF1), IGF1 (gene 3479)
Nature of the experiment: LTEA_HepaRG_IGF1: Life Technologies and Expression Analysis (LTEA) Assay for Insulin Like Growth Factor 1 (IGF1) using HepaRG (AID 2283506). The gist of the method:
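qRT-PCR readout of IGF1 mRNA, normalized to three housekeeping genes, after 48 h chemical exposure of HepaRG cells. Concentrations: 8-point half-log series, top 100 uM, 0.5% DMSO vehicle. Gain or loss fitted against DMSO baseline.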

Read-out in experiment [2]: Intercellular Adhesion Molecule 1 (ICAM1), ICAM1 (gene 3383)
Nature of the experiment: LTEA_HepaRG_ICAM1: Life Technologies and Expression Analysis (LTEA) Assay for Intercellular Adhesion Molecule 1 (ICAM1) using HepaRG (AID 2283507). The gist of the method:
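Gain or loss of transcript in HepaRG hepatic cells is quantified by qRT-PCR after 48 h chemical exposure (up to 100 uM, half-log steps), with DMSO as baseline.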

Read-out in experiment [3]: Insulin-like growth factor-binding protein 1 (IGFBP1), IGFBP1 (gene 3484)
The experiment is described as follows: LTEA_HepaRG_IGFBP1: Life Technologies and Expression Analysis (LTEA) Assay for Insulin-like growth factor-binding protein 1 (IGFBP1) using HepaRG (AID 2283508). The gist of the method: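 mRNA induction or loss was quantified by qRT-PCR after 48 h chemical exposure of human HepaRG cells, with 0.5% DMSO as vehicle and baseline. Concentration-response over eight points up to 100 uM.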

Read-out in experiment [4]: Interleukin 6 (IL6), IL6 (gene 3569)
Nature of the experiment: LTEA_HepaRG_IL6: Life Technologies and Expression Analysis (LTEA) Assay for Interleukin 6 (IL6) using HepaRG (AID 2283509). The gist of the method:
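qRT-PCR read-out of IL6 transcript, normalized to three housekeeping genes, after 48 h chemical exposure of HepaRG cells; 8-point half-log series, top 100 uM, 0.5% DMSO vehicle. Bidirectional curve fitting against DMSO baseline.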

Read-out in experiment [5]: Interleukin 6 Receptor (IL6R), IL6R (gene 3570)
The experiment is described as follows: LTEA_HepaRG_IL6R: Life Technologies and Expression Analysis (LTEA) Assay for Interleukin 6 Receptor (IL6R) using HepaRG (AID 2283510).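 On AC50: differentiated human HepaRG liver cells in serum-free induction medium; TaqMan qRT-PCR signal normalized to ACTB GAPDH and POLR2A housekeeping genes.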 The gist of the method:
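HepaRG, 48 h exposure, 8-pt half-log series, top 100 uM, 0.5% DMSO vehicle, duplicates. Read-out: TaqMan qRT-PCR of IL6R transcript, housekeeping-gene normalized. Gain or loss fitted relative to DMSO baseline.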

Read-out in experiment [6]: Potassium channel subfamily K member 1 (KCNK1), KCNK1 (gene 3775)
The experiment is described as follows: LTEA_HepaRG_KCNK1: Life Technologies and Expression Analysis (LTEA) Assay for Potassium channel subfamily K member 1 (KCNK1) using HepaRG (AID 2283511). The gist of the method: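 HepaRG, 48 h exposure, 8-pt half-log series top 100 uM, 0.5% DMSO vehicle, duplicates. Readout: KCNK1 transcript by qRT-PCR (Fluidigm array), housekeeping-normalized; bidirectional curve fit relative to DMSO baseline.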

Read-out in experiment [7]: Keratin 19 (KRT19), KRT19 (gene 3880)
The experiment is described as follows: LTEA_HepaRG_KRT19: Life Technologies and Expression Analysis (LTEA) Assay for Keratin 19 (KRT19) using HepaRG (AID 2283512). The gist of the method: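 Gene-expression endpoint in the human liver line HepaRG after 48 h exposure to up to 100 uM test chemical with 0.5% DMSO vehicle; KRT19 mRNA by qRT-PCR, analyzed bidirectionally versus DMSO.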

Read-out in experiment [8]: JUN Transcription Factor, JUN (gene 3725)
The experiment is described as follows: LTEA_HepaRG_JUN: Life Technologies and Expression Analysis (LTEA) Assay for JUN Transcription Factor using HepaRG (AID 2283513). The gist of the method:
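HepaRG, 48 h exposure, 8-pt half-log series top 100 uM, 0.5% DMSO, duplicate. JUN mRNA by qRT-PCR (Fluidigm), housekeeping-normalized (ACTB/GAPDH/POLR2A); bidirectional curve fit vs DMSO baseline.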

Read-out in experiment [9]: Lipase C (LIPC), LIPC (gene 3990)
Nature of the experiment: LTEA_HepaRG_LIPC: Life Technologies and Expression Analysis (LTEA) Assay for Lipase C (LIPC) using HepaRG (AID 2283514). The gist of the method: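 HepaRG, 48 h exposure, 8-pt half-log series from 100 uM in 0.5% DMSO, duplicates. Readout: LIPC mRNA by Fluidigm qRT-PCR, housekeeping-normalized (ACTB/GAPDH/POLR2A). Gain or loss fitted bidirectionally against DMSO baseline.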

Active and inactive are the calls of the source. How the source made its calls: active means hit-call score of the fitted dose curve at least 0.9, where 1 is the maximum; inactive means score below 0.9.

By AC50 is commonly meant the midpoint of the concentration-response curve, whichever way the signal moves.

As for `COC(=O)C(C)Oc1ccc(Oc2ccc(Cl)cc2Cl)cc1` (stereo unspecified), the call (with HGF (gene 3082); in [1]; in [2]; in experiment [3]; in experiment [4]; in experiment [5]) was inactive. Moreover, the compound was classed as inactive in experiment [6], in experiment [8] and in [9]. In addition, the AC50 in experiment [7] was 77 µM (active).

Turning to `COC(=O)N(OC)c1ccccc1COc1ccn(-c2ccc(Cl)cc2)n1`, the compound was classed as inactive (with HGF (gene 3082); in experiment [5]; in experiment [8]). For the same compound, the concentration at half-maximal activity (AC50) in experiment [1] is 68.1 µM (active); in experiment [2], 81.2 µM (active); in [3], 64.3 µM (active); in experiment [4], 83.9 µM (active); in experiment [6] it was 86.2 µM (active); in experiment [7], 23.3 µM (active).

Regarding `CS/C(C)=N/OC(=O)N(C)SN(C)C(=O)O/N=C(\C)SC`, the compound was called inactive (with HGF (gene 3082); in experiment [1]; in [2]; in experiment [3]; in [4]; in [5]). Also, the compound was classed as inactive in [6], in experiment [7], in [8] and in [9].

Take `O=C(Nc1ccccc1)Nc1ccnc(Cl)c1`: the half-maximal activity concentration (AC50) in the experiment with HGF (gene 3082) is 78 µM (active); in experiment [1] it was 28.3 µM (active); in experiment [3], 63.4 µM (active); in experiment [4] it was 93.9 µM (active); in [5], 76.2 µM (active); in experiment [7] it was 28.1 µM (active). Further, the AC50 in [9] was 24 µM (active). Moreover, the call in experiment [2], in experiment [6] and in experiment [8] was inactive.

Consider `C=CCC1=C(C)[C@@H](OC(=O)[C@@H]2[C@@H](C=C(C)C)C2(C)C)CC1=O`, for which the call (with HGF (gene 3082); in experiment [2]; in experiment [3]; in [4]; in experiment [5]; in experiment [6]) was inactive. For the same compound, the call in experiment [7] and in [8] was inactive. For the same compound, the figures for the AC50 in experiment [1] and in experiment [9] were 50 µM (active) and 81.5 µM (active), respectively.

As to `C#CCOS(=O)OC1CCCCC1Oc1ccc(C(C)(C)C)cc1` (stereo unspecified), the concentration at half-maximal activity (AC50) was 20.1 µM (active) in the experiment with HGF (gene 3082); 19.5 µM (active) in experiment [1]; 14.6 µM (active) in experiment [3]; 23.1 µM (active) in experiment [4]; 14.5 µM (active) in experiment [5]; 21.5 µM (active) in experiment [6]. In addition, the AC50 in [7] is 12.8 µM (active). Also, the call in [2] and in [8] was inactive.

In the case of `CCc1nn(C)c(C(=O)NCc2ccc(C(C)(C)C)cc2)c1Cl`, the AC50 in the experiment with HGF (gene 3082) was 78.6 µM (active); in experiment [1], 0.782 µM (active); in [2] it was 2.34 µM (active); in experiment [3], 2.34 µM (active); in experiment [4], 1.37 µM (active); in experiment [6], 9.92 µM (active). Besides, the concentration at half-maximal activity (AC50) in experiment [7] is 0.616 µM (active); in experiment [9] it was 0.58 µM (active). The compound was called inactive in experiment [5] and in [8].

Turning to `CCOP(=S)(OCC)SCn1c(=O)oc2cc(Cl)ccc21`, the compound was classed as inactive (in the experiment with HGF (gene 3082); in experiment [2]; in experiment [3]; in experiment [4]; in experiment [5]; in [6]). Moreover, the result in experiment [8] was inactive.

As to `CC1=C(C(=O)Nc2ccccc2)SCCO1`, the compound was called inactive (in the experiment with HGF (gene 3082); in experiment [1]; in [2]; in experiment [3]; in [4]; in experiment [6]). Moreover, in [8], the compound was called inactive. For the same compound, the concentration at half-maximal activity (AC50) in experiment [5] is 50 µM (active); in experiment [7], 41.7 µM (active).

In the case of `Cc1c(F)c(F)c(COC(=O)C2C(/C=C(\Cl)C(F)(F)F)C2(C)C)c(F)c1F` (stereo unspecified), the result (in the experiment with HGF (gene 3082); in experiment [2]; in [3]; in experiment [4]; in experiment [5]; in experiment [6]) was inactive. Also, the outcome in experiment [7] and in experiment [8] was inactive. Besides, the AC50 in [1] is 69.4 µM (active).

As for `OC(c1ccc(Cl)cc1)(c1cncnc1)c1ccccc1Cl` (stereo unspecified), the AC50 with HGF (gene 3082) was 62 µM (active); in [1], 37.3 µM (active); in experiment [2], 74.3 µM (active); in experiment [3], 71.9 µM (active); in experiment [4], 73 µM (active); in experiment [6], 50 µM (active). Also, the compound was classed as inactive in [5], in experiment [7] and in experiment [8].

Consider `CNC(=O)ON=CC(C)(C)SC`, for which the compound was classed as inactive (with HGF (gene 3082); in experiment [1]; in experiment [2]; in experiment [3]; in experiment [4]; in experiment [5]). Moreover, the result in [6], in experiment [7] and in experiment [8] was inactive.

`CCCCOC(=O)c1ccccc1C(=O)OCCCC`: the compound was called inactive (with HGF (gene 3082); in experiment [1]; in experiment [2]; in experiment [3]; in [4]; in experiment [5]). Besides, the compound was classed as inactive in [6], in experiment [7], in [8] and in [9].
